Data taken from PubChem BioAssay.
A number with no mark means an inactive call. For some of these results: Results with a measured potency or affinity are listed apart. Activity calls are given as the source filed them. Unless noted, how the calls were made is not given here.

How the values were obtained:
[1] = antimalarial activity against Dd2 strain (AID 2302;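 active means growth inhibition above 50% at the single 2 µM test dose, taken to imply half-maximal potency below 2 µM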;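 further: 0% = DMSO untreated growth and 100% = chloroquine plus artemisinin killed control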); settings: P. falciparum Dd2 in RBCs, LDH growth readout, 72 h; at 2 µM; stronger effect = higher value
[2] = target: L-lactate dehydrogenase (Plasmodium falciparum (isolate CDC / Honduras)) (UniProt Q27743); test: PfLDH activity inhibition – cell lysate, 3D7 strain, counter-screen for P. falciparum growth inhibition project (AID 2304);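 further: 0% = vehicle and 100% = reference inhibitor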; settings: P. falciparum 3D7 crude extract, LDH APAD/NBT absorbance; at 2 µM; stronger effect = higher value
Chain of L-lactate dehydrogenase (Plasmodium falciparum (isolate CDC / Honduras)) (Q27743 whole entry, looked up): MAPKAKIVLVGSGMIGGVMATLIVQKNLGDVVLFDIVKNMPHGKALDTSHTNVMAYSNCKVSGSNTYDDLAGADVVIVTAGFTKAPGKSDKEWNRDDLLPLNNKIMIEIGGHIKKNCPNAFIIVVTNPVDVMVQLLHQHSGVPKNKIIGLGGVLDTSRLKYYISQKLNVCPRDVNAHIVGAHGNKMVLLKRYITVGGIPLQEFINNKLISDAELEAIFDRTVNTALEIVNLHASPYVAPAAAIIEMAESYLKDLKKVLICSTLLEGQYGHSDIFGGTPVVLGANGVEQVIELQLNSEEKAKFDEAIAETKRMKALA

[3] = inhibition of 3D7 malaria parasite growth – strain 3D7 (AID 2306);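 further: 0% = DMSO wells and 100% = chloroquine plus artemisinin control wells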; settings: P. falciparum 3D7 erythrocytic growth, LDH absorbance, 72 h; at 2 µM; stronger effect = higher value
[4] = target: Calcium-dependent protein kinase 1 (Plasmodium falciparum (isolate 3D7)) (UniProt P62344); test: PfCDPK1 kinase inhibitors, biochemical, TCAMS library (AID 1159585; cut-off not given, nearly all actives have IC50 up to about 0.98 µM;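 further: inhibitors leave more ATP so luminescence rises with inhibition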); settings: recombinant PfCDPK1, Kinase-Glo ATP depletion luminescence
Chain of Calcium-dependent protein kinase 1 (Plasmodium falciparum (isolate 3D7)) (P62344 whole entry, looked up): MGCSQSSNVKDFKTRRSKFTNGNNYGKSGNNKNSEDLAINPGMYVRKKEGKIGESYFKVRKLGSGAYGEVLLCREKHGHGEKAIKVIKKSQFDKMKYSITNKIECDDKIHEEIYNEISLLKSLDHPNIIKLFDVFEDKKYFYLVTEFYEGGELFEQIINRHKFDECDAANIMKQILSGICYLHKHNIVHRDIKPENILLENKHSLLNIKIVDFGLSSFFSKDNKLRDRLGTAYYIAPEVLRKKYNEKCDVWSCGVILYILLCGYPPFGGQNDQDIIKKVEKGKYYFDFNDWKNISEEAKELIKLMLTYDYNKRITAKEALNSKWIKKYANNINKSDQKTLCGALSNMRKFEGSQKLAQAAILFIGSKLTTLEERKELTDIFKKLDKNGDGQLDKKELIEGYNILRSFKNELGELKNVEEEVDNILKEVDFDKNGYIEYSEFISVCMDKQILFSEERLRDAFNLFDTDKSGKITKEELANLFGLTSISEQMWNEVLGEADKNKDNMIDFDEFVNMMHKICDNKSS

[5] = target: Plasmodium falciparum protein kinase 6 (PK6, PF3D7_1337100) (UniProt Q8IDW1); test: PfPK6 kinase inhibitors, biochemical, TCAMS library (AID 1159586); settings: recombinant PfPK6, Kinase-Glo ATP depletion luminescence
Chain of Plasmodium falciparum protein kinase 6 (PK6, PF3D7_1337100) (Q8IDW1 1-305): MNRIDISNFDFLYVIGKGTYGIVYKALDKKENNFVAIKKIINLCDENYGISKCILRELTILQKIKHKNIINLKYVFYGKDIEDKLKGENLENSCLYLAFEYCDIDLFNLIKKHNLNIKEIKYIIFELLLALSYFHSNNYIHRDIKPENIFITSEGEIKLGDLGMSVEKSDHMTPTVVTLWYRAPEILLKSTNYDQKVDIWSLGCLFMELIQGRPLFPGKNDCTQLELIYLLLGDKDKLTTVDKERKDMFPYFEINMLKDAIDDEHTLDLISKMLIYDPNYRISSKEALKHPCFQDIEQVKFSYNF

[6] = target: Protein kinase 7 (PK7), Plasmodium falciparum 3D7 (PF3D7_0213400) (UniProt Q7YTF7); test: inhibition of Plasmodium PK7 catalytic activity – biochemical, TCAMS antimalarial set, Kinase-Glo luminescence (AID 1159587); settings: recombinant PfPK7, Kinase-Glo ATP depletion luminescence
Chain of Protein kinase 7 (PK7), Plasmodium falciparum 3D7 (PF3D7_0213400) (Q7YTF7 1-343): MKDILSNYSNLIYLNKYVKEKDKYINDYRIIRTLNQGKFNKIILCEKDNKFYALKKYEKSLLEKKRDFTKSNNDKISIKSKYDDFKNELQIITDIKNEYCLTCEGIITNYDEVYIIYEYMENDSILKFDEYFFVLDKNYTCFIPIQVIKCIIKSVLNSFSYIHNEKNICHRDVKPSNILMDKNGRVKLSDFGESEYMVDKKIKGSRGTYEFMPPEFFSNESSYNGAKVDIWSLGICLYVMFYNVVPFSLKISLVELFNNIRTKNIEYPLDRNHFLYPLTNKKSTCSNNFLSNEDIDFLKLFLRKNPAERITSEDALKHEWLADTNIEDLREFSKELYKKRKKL

[7] = target: Calcium-dependent protein kinase 4 (Plasmodium falciparum (isolate 3D7)) (UniProt Q8IBS5); test: PfCDPK4 kinase inhibitors, biochemical, TCAMS library (AID 1159588; cut-off not given, nearly all actives have IC50 up to about 0.91 µM); settings: recombinant PfCDPK4, Kinase-Glo ATP depletion luminescence
Chain of Calcium-dependent protein kinase 4 (Plasmodium falciparum (isolate 3D7)) (Q8IBS5 whole entry, looked up): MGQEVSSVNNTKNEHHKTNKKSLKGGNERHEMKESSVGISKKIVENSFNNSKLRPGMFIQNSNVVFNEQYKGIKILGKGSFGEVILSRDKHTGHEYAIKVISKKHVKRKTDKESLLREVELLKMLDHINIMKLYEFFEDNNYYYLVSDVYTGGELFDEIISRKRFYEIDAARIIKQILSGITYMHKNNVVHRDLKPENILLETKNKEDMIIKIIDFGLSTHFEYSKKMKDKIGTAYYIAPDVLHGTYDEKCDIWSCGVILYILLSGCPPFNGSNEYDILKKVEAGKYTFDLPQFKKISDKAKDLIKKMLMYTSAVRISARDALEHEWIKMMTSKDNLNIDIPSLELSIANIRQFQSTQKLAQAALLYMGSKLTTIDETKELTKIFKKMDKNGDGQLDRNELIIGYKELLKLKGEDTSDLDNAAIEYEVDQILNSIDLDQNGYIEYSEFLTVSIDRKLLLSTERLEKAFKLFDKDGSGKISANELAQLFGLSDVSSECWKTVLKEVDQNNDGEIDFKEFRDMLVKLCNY

Row | SMILES | growth inhibition [1] | inhibition [2] [%] | growth inhibition [3] | outcome [4] | outcome [5] | outcome [6] | outcome [7]
1 | c1ccc(CN2CCN(CCCCNc3c4ccccc4nc4ccccc34)CC2)cc1 | 101% (active) | -6 | 102% (active) | inactive | inactive | inactive | inactive
2 | COc1ccc2c(=O)c(Br)c(C)[nH]c2c1 | 74% (active) | -8 | 89% (active) | inactive | inactive | inactive | inactive
3 | Cc1[nH]c(C)c(-c2ccc(Oc3ccc(Cl)cc3)cc2)c(=O)c1I | 49% | 5 | 88% (active) | inactive | inactive | inactive | inactive
4 | Cc1[nH]c(C)c(-c2ccc(Oc3ccccc3)cc2)c(=O)c1Br | 97% (active) | 1 | 96% (active) | inactive | inactive | inactive | inactive
5 | CCc1ccc(Cc2cnc3nc(N)nc(N)c3c2C)cc1 | -1% | 0 | 97% (active) | inactive | inactive | inactive | inactive
6 | CCOc1cc(OCC)c2ccccc2c1CNCCCCCCNCc1c(OCC)cc(OCC)c2ccccc12 | 89% (active) | 2 | 101% (active) | inactive | inactive | inactive | inactive
7 | Cc1[nH]c(C)c(-c2cccc(Oc3ccc(Cl)cc3)c2)c(=O)c1Br | 97% (active) | 4 | 96% (active) | inactive | inactive | inactive | inactive
8 | Cc1cccc(Cn2ccc3c4c(N)nc(N)nc4ccc32)c1 | 98% (active) | 1 | 95% (active) | inactive | inactive | inactive | inactive
9 | CCCCCCn1ccc2c3c(N)nc(N)nc3ccc21 | 91% (active) | 0 | 99% (active) | inactive | inactive | inactive | inactive
10 | CCCc1cc(OC)c(CC2c3cc(O)c(Cl)cc3C(c3ccccc3)CN2C)cc1OC (stereo not drawn) | 100% (active) | 4 | 100% (active) | inactive | inactive | inactive | inactive
11 | Nc1ncc(-c2ccc(Br)cc2)c(N)n1 | 0% | 0 | 89% (active) | inactive | inactive | inactive | inactive
12 | CCCCSc1ccc(CNCCCCCCNCc2ccc(SCCCC)c3ccccc23)c2ccccc12 | 48% | 0 | 94% (active) | inactive | inactive | inactive | inactive
13 | Nc1nc(N)c2c(Oc3ccc(Cl)c(Cl)c3)cccc2n1 | 22% | -5 | 95% (active) | inactive | inactive | inactive | inactive
14 | Nc1nc(N)c2c(ccc3c2ccn3Cc2ccc3c(c2)OCO3)n1 | 95% (active) | -3 | 100% (active) | inactive | inactive | inactive | inactive
15 | CC(=NNC(=S)NCCc1ccccn1)c1ccccn1 | 95% (active) | -3 | 100% (active) | inactive | inactive | inactive | inactive
16 | Cc1cc2c3c(N)nc(N)nc3ccc2n1C | -2% | -5 | 95% (active) | inactive | inactive | inactive | inactive
17 | COc1ccc2c(CNCCCCCCNCc3c(OC)ccc4cc(OC)ccc34)c(OC)ccc2c1 | 79% (active) | -7 | 101% (active) | inactive | inactive | inactive | inactive
18 | COc1ccc(C2c3ccccc3-c3nc(N)nc(N)c3C2C)cc1 (stereo not drawn) | 0% | 3 | 97% (active) | inactive | inactive | inactive | inactive
19 | CC1CCNc2ccc(Cc3cnc(N)nc3N)cc21 (stereo not drawn) | 0% | 5 | 82% (active) | inactive | inactive | inactive | inactive
20 | Nc1nnc(-c2ccc(Cl)c(Br)c2)c(N)n1 | -3% | -3 | 86% (active) | inactive | inactive | inactive | inactive
21 | CCCCc1nc2nc(N)nc(N)c2cc1CCC | -3% | -1 | 97% (active) | inactive | inactive | inactive | inactive
22 | COc1ccc(OC)c(CC2c3ccc(Br)c(O)c3CCN2C)c1 (stereo not drawn) | 97% (active) | -7 | 98% (active) | inactive | inactive | inactive | inactive
23 | CCOC(=O)c1nc2ccc(SC3CCCCC3)cn2c1Br | 3% | 3 | 86% (active) | inactive | inactive | inactive | inactive
24 | Cc1[nH]c(C)c(-c2ccc(Oc3ccc(F)cc3)cc2)c(=O)c1Br | 98% (active) | -1 | 100% (active) | inactive | inactive | inactive | inactive
25 | Nc1nc(N)c2c(Oc3cccc(Cl)c3)cccc2n1 | 7% | -7 | 97% (active) | inactive | inactive | inactive | inactive

Row | SMILES | growth inhibition [1] | inhibition [2] [%] | growth inhibition [3] | outcome [4] | outcome [5] | outcome [6] | outcome [7]
26 | O=C(NCCCCN1CCN(c2nsc3ccccc23)CC1)c1ccccc1C(=O)NCCCCN1CCN(c2nsc3ccccc23)CC1 | 22% | -8 | 100% (active) | inactive | inactive | inactive | inactive
27 | CCCCNCc1cc(Cl)c2ccccc2c1O | 100% (active) | 0 | 102% (active) | inactive | inactive | inactive | inactive
28 | CCCCCCCN(Cc1ccc(OC(C)(C)C(=O)OCC)cc1)C(=O)Cc1ccc(F)cc1F | 95% (active) | -3 | 93% (active) | inactive | inactive | inactive | inactive
29 | COc1cc(Cc2cnc(N)nc2N)cc(OCCCCC#N)c1OC | -1% | 8 | 86% (active) | inactive | inactive | inactive | inactive
30 | COc1cc(Cc2cnc(N)nc2N)cc(OCCCCCCC(=O)O)c1OC | 2% | -4 | 90% (active) | inactive | inactive | inactive | inactive
31 | COc1cc(Cc2cnc(N)nc2N)cc(OCCCCCCN)c1OC | -4% | -6 | 96% (active) | inactive | inactive | inactive | inactive
32 | CCc1cccc(-c2cc(=N)n(C)c3nc(N)[nH]c(=O)c23)c1 | 28% | 3 | 85% (active) | inactive | inactive | inactive | inactive
33 | CCN(C)C(=O)n1ncc2c3c(N)nc(N)nc3ccc21 | 0% | 6 | 95% (active) | inactive | inactive | inactive | inactive
34 | Cc1[nH]c(C)c(-c2ccc(Oc3ccc(C(F)(F)F)cc3)cc2)c(=O)c1Br | 97% (active) | -8 | 97% (active) | inactive | inactive | inactive | inactive
35 | CCc1cc(COc2ccc(CNCCC(C)C)cc2I)c(OCc2ccccc2)c(COc2ccc(CNCCC(C)C)cc2I)c1 | 15% | 0 | 89% (active) | inactive | inactive | inactive | inactive
36 | CCOc1ccc(CNCCCCCCNCc2ccc(OCC)c3ccccc23)c2ccccc12 | 75% (active) | -4 | 101% (active) | inactive | inactive | inactive | inactive
37 | CC(C)(C)c1ccc(Cc2cccc3nc(N)nc(N)c23)cc1 | 51% (active) | 4 | 100% (active) | inactive | inactive | inactive | inactive
38 | O=c1c2ccc(Sc3ccccn3)cc2n(-c2ccccc2)c2cc(Sc3ccccn3)ccc12 | 70% (active) | -3 | 89% (active) | inactive | inactive | inactive | inactive
39 | CCCCNCCOc1ccc(-c2nc(-c3ccccc3)c(-c3ccccc3)[nH]2)cc1 | 34% | -5 | 100% (active) | inactive | inactive | inactive | inactive
40 | Cc1[nH]c(C)c(-c2ccc(Oc3cccc(C(F)(F)F)c3)cc2)c(=O)c1Br | 97% (active) | 4 | 99% (active) | inactive | inactive | inactive | inactive
41 | COc1cc(Cc2cnc(N)nc2N)cc(OCCCCc2ccc([N+](=O)[O-])cc2)c1OC | 4% | -10 | 88% (active) | inactive | inactive | inactive | inactive
42 | CCC(C)c1cnc2nc(N)nc(N)c2c1C (stereo not drawn) | 1% | -3 | 97% (active) | inactive | inactive | inactive | inactive
43 | COc1cc2c(cc1OC)C(C)(C)CN1Cc3c(c(CO)c(OC)c(OC)c3OC)CC21 (stereo not drawn) | 9% | 2 | 95% (active) | inactive | inactive | inactive | inactive
44 | CC(CN=C(N)c1cccc(C(N)=NCC(C)Oc2cccc(C3CCCCC3)c2)n1)Oc1cccc(C2CCCCC2)c1 (stereo not drawn) | 31% | 2 | 90% (active) | inactive | inactive | inactive | inactive
45 | Nc1nc(N)c2c(ccc3nn(Cc4ccccc4)cc32)n1 | 88% (active) | 0 | 97% (active) | inactive | inactive | inactive | inactive
46 | CC(C)n1c(C(C)(C)C)cc2c3c(N)nc(N)nc3ccc21 | 99% (active) | -3 | 100% (active) | inactive | inactive | inactive | inactive
47 | Nc1nc(N)c2c(ccc3c2ccn3Cc2cccc(F)c2)n1 | 99% (active) | -6 | 101% (active) | inactive | inactive | inactive | inactive
48 | CCCCCCOc1ccc2ccccc2c1CNCCCCCCNCc1c(OCCCCCC)ccc2ccccc12 | 55% (active) | 6 | 85% (active) | inactive | inactive | inactive | inactive
49 | CC(=O)Nc1ccc(OCCCCCOc2ccc(NC(C)=O)cc2Cl)c(Cl)c1 | 0% | -7 | 93% (active) | inactive | inactive | inactive | inactive
